The values that follow come from PubChem BioAssay AID743182 (Broad Institute, 2013).

Activity calls are given as the source filed them.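 Rule for the calls: active = cell killing with a fitted half-maximal concentration at most twice the top valid dose tested; inconclusive = flat curve with 30 to 70% signal loss, or poor fit; inactive = the rest.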

A short description of the test: viability loss in HEK293 cells – cell-based, luminescence, dry powder, set 8, cytotoxicity control, dose response (AID 743182). The following applies: HEK293T viability, CellTiter-Glo ATP luminescence, 72 h; series mostly up to 26 µM.
Regarding `O=C(N/N=C/c1c[nH]c2ccccc12)c1cccc(O)c1`, the call was inactive.
For `CSc1ccc(/C=N/NC(=O)c2ccc3nc[nH]c3c2)cc1`, the compound was called inactive.
Regarding `O=C(N/N=C/c1c[nH]c2ccccc12)c1cccs1`, the compound was called inactive.
